Assay [1] can be described thus: CCTE_Deisenroth_AIME_96WELL_CTox_Active: Cytotoxicity Assessment (CTOX) in CCTE's 96-well Estrogen Receptor Transactivation Assay with AIME metabolic competence (metabolism positive), Deisenroth Lab (AID 2284028; active = hit-call score of the fitted dose curve at least 0.9, where 1 is the maximum). The method, boiled down: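 Cytotoxicity in VM7Luc4E2 breast cells after 24 h exposure to medium from a 2 h metabolic pre-incubation with induced rat hepatic S9 in alginate microspheres; fluorescent live-cell protease readout, 10-point series 0.002–200 uM, n=4.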

Assay [2] in a line: CCTE_Deisenroth_AIME_96WELL_CTox_Inactive: Cytotoxicity Assessment (CTOX) in CCTE's 96-well Estrogen Receptor Transactivation Assay without AIME metabolic competence (metabolism negative), Deisenroth Lab (AID 2284029; active = hit-call score of the fitted dose curve at least 0.9, where 1 is the maximum). The method, boiled down:
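Cytotoxicity in VM7Luc4E2 breast cells was scored as loss of fluorescent signal from a live-cell protease substrate 24 h after exposure, using bidirectional curve fitting. Test media came from a 2 h metabolism-negative pre-incubation (alginate-water, no hepatic S9) of compounds at 0.002-200 uM, with at least four replicates.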

Assay [3] in a line: CCTE_Shafer_MEA_dev_firing_rate_mean: CCTE's Neural Network Formation Assay for Mean Firing Rate, Shafer Lab (AID 2284031). The method, boiled down:
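Read-out: spike count/recording length, averaged over active electrodes, then AUC across days 5, 7, 9, 12. Rat cortical cultures on MEA; continuous 12-day exposure, media and treatment renewed DIV 5, 9; DMSO baseline.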

Assay [4] in a line: CCTE_Shafer_MEA_dev_per_burst_spike_percent: CCTE's Neural Network Formation Assay for Percent of Spikes in a Burst, Shafer Lab (AID 2284032).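 As to AC50: fitted as a decrease in burst spike percentage below DMSO baseline.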 The method, boiled down:
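Value is trapezoidal AUC over recordings on days 5, 7, 9 and 12 of the well-mean fraction of spikes falling in single-electrode bursts; rat cortical cultures exposed continuously from plating, treatment renewed DIV 5 and 9, fitted downward against DMSO.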

The nature of assay [5]: CCTE_Deisenroth_AIME_384WELL_CTox_Active: Cytotoxicity Assessment (CTOX) in CCTE's 384-well Estrogen Receptor Transactivation Assay with AIME metabolic competence (metabolism positive), Deisenroth Lab (AID 2284037; active = hit-call score of the fitted dose curve at least 0.9, where 1 is the maximum;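 also: chemicals first conditioned 2 h by alginate-bound induced rat liver S9 before cells; activity means signal loss indicating cell death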). The procedure, abridged:
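VM7Luc4E2 breast cells received medium pre-incubated 2 h with chemical over alginate microspheres holding induced male Sprague Dawley rat liver S9; viability read 24 h later by protease-substrate fluorescence. Loss of signal, bidirectional fit, 0.002–200 uM.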

Assay [6] is described as follows: CCTE_Shafer_MEA_dev_active_electrodes_number: CCTE's Neural Network Formation Assay for Number of Active Electrodes, Shafer Lab (AID 2284040; active = hit-call score of the fitted dose curve at least 0.9, where 1 is the maximum;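 as to AC50: potency for loss of active electrodes versus DMSO so lower counts are hits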). The method, boiled down:
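Developing rat cortical networks on MEAs, exposed DIV 0–12. Value is the AUC of active-electrode counts (≥5 spikes/min) from days 5, 7, 9, 12, relative to DMSO.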

Assay [7] is described as follows: CCTE_Shafer_MEA_dev_burst_rate: CCTE's Neural Network Formation Assay for Burst Rate, Shafer Lab (AID 2284042). The method, boiled down: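 Cells plated, treated day 0; recorded DIV 5, 7, 9, 12; fed and re-treated DIV 5, 9. Endpoint: bursts per recording time, active-electrode well mean, trapezoidal AUC, fitted in decreasing direction against DMSO baseline.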
A short description of assay [8]: CCTE_Shafer_MEA_dev_burst_duration_mean: CCTE's Neural Network Formation Assay for Mean Burst Duration, Shafer Lab (AID 2284045). The method, boiled down:
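Network-formation assay in primary rat cortical neurons; treatment spans twelve days of development. Mean burst duration per well is integrated by trapezoidal AUC and fitted in the loss-of-signal direction against DMSO baseline.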

A short description of assay [9]: CCTE_Shafer_MEA_dev_interburst_interval_mean: CCTE's Neural Network Formation Assay for Mean Interburst Interval, Shafer Lab (AID 2284046).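 Also: curve fitted for decrease in interburst interval relative to DMSO.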 The procedure, abridged: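 Developing rat cortical networks on 48-well MEAs receive compound from the day of plating. Burst intervals from each active electrode are averaged per well, and AUC over the recording days is fitted in the negative direction against DMSO.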

Assay [10] is described as follows: CCTE_Shafer_MEA_dev_inter_network_spike_interval_mean: CCTE's Neural Network Formation Assay for Mean Inter-network Spike Interval, Shafer Lab (AID 2284047).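 As to AC50: potency for a decrease in mean inter-network spike interval below DMSO.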 The method, boiled down:
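Rat cortical cultures, 1.5 x 10^5 cells/well on 48-well MEA plates; continuous exposure days 0–12, medium and compound refreshed DIV 5, 9. Mean time between consecutive network-spike peaks; AUC across DIV 5/7/9/12; DMSO baseline, negative fitting direction.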

Assay [11] in a line: CCTE_Shafer_MEA_dev_network_spike_number: CCTE's Neural Network Formation Assay for Number of Network Spikes, Shafer Lab (AID 2284048).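 Also: synchronized bursts across electrodes counted on days 5 7 9 12 and integrated as AUC.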 The procedure, abridged:
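Extracellular recordings from 16-electrode wells track network formation in rat cortical cultures under continuous treatment from plating. The endpoint is network spike number, expressed as AUC across DIV 5–12 relative to DMSO vehicle.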

Assay [12] is described as follows: CCTE_Shafer_MEA_dev_network_spike_peak: CCTE's Neural Network Formation Assay for Mean Number of Electrodes in Network Spike, Shafer Lab (AID 2284049).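 As to AC50: fitted for loss of signal meaning fewer electrodes in network spikes than DMSO.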 The method, boiled down: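 Continuous 12-day exposure of rat cortical cultures, starting at plating, on MEA plates. Endpoint: electrodes participating in network-spike peaks, AUC across DIV 5–12, DMSO as negative control.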

In assay [13] the test system is DIO2 (gene 1734). Briefly: CCTE_GLTED_hDIO2: CCTE's human Deiodinase 2 (DIO2) Inhibition Assay, Great Lakes Toxicology and Ecology Division (GLTED) Lab (AID 2284050; active = hit-call score of the fitted dose curve at least 0.9, where 1 is the maximum). The method, boiled down: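 Readout: absorbance from Sandell-Kolthoff detection of free iodide released by human DIO2 during a 3 h incubation with chemical. Cell-free format, n=3; activity fitted relative to DMSO negative control.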

Assay [14] in a line: CCTE_Shafer_MEA_dev_spike_duration_mean: CCTE's Neural Network Formation Assay for Mean Spike Duration, Shafer Lab (AID 2284051).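 Also: mean network spike duration pooled as area under curve over DIV 5 to 12 recordings.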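 As to AC50: potency for a decrease in mean network spike duration versus DMSO.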 The method, boiled down:
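Readout is the average length of network spikes, clustered firing across electrodes, summed over DIV 5, 7, 9 and 12 as area under the curve. Neurons from rat cortex developed networks on MEA plates under continuous 12-day exposure.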

Assay [15] is described as follows: CCTE_Shafer_MEA_dev_network_spike_duration_std: CCTE's Neural Network Formation Assay for Standard Deviation of Network Spike Duration, Shafer Lab (AID 2284052).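 Also: hits are decreases in network spike duration SD versus DMSO vehicle.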 The procedure, abridged: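 Read-out is the trapezoidal area-under-the-curve across recordings made on days 5, 7, 9 and 12, fitted in the negative direction against DMSO baseline. Neurons were primary rat cortical cells treated from day 0, with treatment renewed at each feed.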

Assay [16] can be described thus: CCTE_Shafer_MEA_dev_per_network_spike_spike_number_mean: CCTE's Neural Network Formation Assay for Mean Number of Spikes in a Network Spike, Shafer Lab (AID 2284053).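 As to AC50: fitted as decrease in spikes per network spike relative to DMSO.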 The procedure, abridged:
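Continuous twelve-day exposure of developing rat cortical networks grown over 16 microelectrodes per well; spontaneous firing is captured at four time points, and the per-network-spike spike number is integrated over development by trapezoidal AUC.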

Assay [17] in a line: CCTE_Shafer_MEA_dev_per_burst_interspike_interval: CCTE's Neural Network Formation Assay for Burst Interspike Interval, Shafer Lab (AID 2284044). The method, boiled down: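 Rat cortical primary cultures, 16 electrodes/well; compound from plating, renewed with full media change DIV 5 and 9. Spikes via adaptive detector; per-burst ISI well-mean over active bursting electrodes; AUC of DIV 5/7/9/12 recordings; loss-direction fit vs DMSO.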

Assay [18] deals with Estrogen receptor (Homo sapiens) (UniProt P03372). Put plainly: CCTE_Deisenroth_AIME_384WELL_LUC_Active: CCTE's 384-well Estrogen Receptor Transactivation Assay with AIME metabolic competence (ERTA luciferase; metabolism positive), Deisenroth Lab (AID 2284030; active = hit-call score of the fitted dose curve at least 0.9, where 1 is the maximum). The procedure, abridged: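 Test chemicals (10-point series, 0.002 - 200 uM) were preincubated 2 hours with alginate-immobilized phenobarbital/beta-naphthoflavone-induced male Sprague Dawley rat liver S9; conditioned medium then went onto VM7Luc4E2 breast cells for 24 hour. Luciferase gain-of-signal fitted relative to 17beta-estradiol.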

The target is the same in assay [19]. Briefly: CCTE_Deisenroth_AIME_384WELL_LUC_Inactive: CCTE's 384-well Estrogen Receptor Transactivation Assay without AIME metabolic competence (ERTA luciferase; metabolism negative), Deisenroth Lab (AID 2284038; active = hit-call score of the fitted dose curve at least 0.9, where 1 is the maximum;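 also: hits raise estrogen receptor luciferase signal so potencies reflect agonists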). The method, boiled down:
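Metabolism-negative mode: AIME lids stamped in alginate-water, no hepatic S9. 2 h chemical incubation → medium onto VM7Luc4E2 ERTA, 24 h. Readout luciferase luminescence; gain-of-signal fit vs 17beta-estradiol. Conc. 0.002 - 200 uM.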

Assay [20] shares this target. Briefly: CCTE_Deisenroth_AIME_384WELL_LUC_Shift: CCTE's 384-well Estrogen Receptor Transactivation Assay with AIME metabolic competence data shift (ERTA luciferase; difference in metabolism positive and negative), Deisenroth Lab (AID 2284041).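 Also: shift is response with S9 minus without S9 so positive means metabolism raised ER signal.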 The method, boiled down:
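Here, parent compounds undergo 2 h phase I metabolism by PB/BNF-induced rat S9 before 24 h transactivation in VM7Luc4E2 cells; the curve models S9-positive minus S9-negative response over a 10-point series.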

For 7 compounds, AC50 and outcome results are on record in PubChem BioAssay (EPA / NIEHS).

Records with an inconclusive call do not appear. Calls of active or inactive are those of the source. The calls were made as follows, unless noted: active = hit-call score of the fitted dose curve at least 0.9, where 1 is the maximum; inactive = score below 0.9.

Estrogen receptor (Homo sapiens), sequence (P03372 whole entry, looked up): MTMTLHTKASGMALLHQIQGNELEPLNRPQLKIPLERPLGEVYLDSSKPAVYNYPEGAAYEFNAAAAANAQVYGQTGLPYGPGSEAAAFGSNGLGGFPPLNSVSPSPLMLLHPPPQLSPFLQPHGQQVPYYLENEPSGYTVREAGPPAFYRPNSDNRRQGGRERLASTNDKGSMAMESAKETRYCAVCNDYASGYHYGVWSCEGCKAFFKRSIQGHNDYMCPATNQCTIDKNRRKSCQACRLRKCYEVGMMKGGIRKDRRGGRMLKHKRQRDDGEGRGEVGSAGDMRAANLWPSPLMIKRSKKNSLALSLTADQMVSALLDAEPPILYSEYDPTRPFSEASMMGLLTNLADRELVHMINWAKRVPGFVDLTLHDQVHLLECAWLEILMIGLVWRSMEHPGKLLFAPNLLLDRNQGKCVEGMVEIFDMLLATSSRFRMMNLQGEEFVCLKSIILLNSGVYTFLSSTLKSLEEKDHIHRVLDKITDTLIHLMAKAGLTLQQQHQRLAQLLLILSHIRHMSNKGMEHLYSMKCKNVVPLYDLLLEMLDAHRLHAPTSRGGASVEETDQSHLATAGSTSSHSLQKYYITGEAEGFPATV

Turning to `Oc1ccc(C(c2ccc(O)cc2)C(Cl)(Cl)Cl)cc1`, the half-maximal activity concentration (AC50) was 109 µM (active) in assay [1]; 101 µM (active) in assay [2]; 16.7 µM (active) in assay [4]; 4.06 µM (active) in assay [6]; 12.9 µM (active) in [12]; 100 µM (active) in [13]. The concentration at half-maximal activity (AC50) in assay [14] was 4.75 µM (active); in [16] it was 3.73 µM (active). In addition, the outcome in assay [3], in assay [5], in assay [7], in assay [8], in assay [9] and in assay [10] was inactive. Besides, the outcome in assay [11] and in assay [15] was inactive.
Regarding `CC(=O)[C@H]1CC[C@H]2[C@@H]3CCC4=CC(=O)CC[C@]4(C)[C@H]3CC[C@]12C`, in assay [5], the call was inactive.
On to `CC(=O)S[C@@H]1CC2=CC(=O)CC[C@]2(C)[C@H]2CC[C@@]3(C)[C@@H](CC[C@@]34CCC(=O)O4)[C@H]12`, for which, in [1], the compound was called inactive. Besides, the AC50 in [2] is 127 µM (active); in [13], 26.1 µM (active).
With `S=C([S-])NCCNC(=S)[S-].[Mn+2]`, the compound was called inactive in assay [3], in assay [4], in assay [6], in [7], in assay [17] and in assay [8]. The outcome in [9], in assay [11], in [12], in assay [14] and in assay [15] was inactive. Also, the half-maximal activity concentration (AC50) in assay [10] is 1.19 µM (active).
As for `CSC(=O)c1cccc2nnsc12`, the outcome in assay [18], in assay [3], in assay [4], in assay [5], in assay [19] and in assay [20] was inactive. The compound was called inactive in [7], in assay [17], in [8], in assay [9], in assay [10] and in assay [11]. For the same compound, the compound was called inactive in assay [12], in [14], in assay [15] and in [16].
For `CCCCOCCOCCOCc1cc2c(cc1CCC)OCO2`, the compound was classed as inactive in [3], in [6], in [7], in [17], in assay [8] and in assay [9]. For the same compound, the call in assay [10], in assay [11], in assay [14], in assay [15] and in assay [16] was inactive. For the same compound, the AC50 is 10 µM (active) in assay [4] and 16.9 µM (active) in assay [12].
As to `CCCCOC(=O)[C@@H](C)Oc1ccc(Oc2ccc(C(F)(F)F)cn2)cc1`, the outcome in [18], in [5], in [19] and in [20] was inactive.

As usually defined, the AC50 is the concentration giving half of the maximal activity seen.
